Assay results reported in the supplement of paper PMC12636033.
± gives the standard deviation of the averaged measurements. In all, about 33,000 sequences were measured (“E-score (rank enrichment, -0.5 to 0.5)”: median about -0.0068, highest 2% from about 0.24 on). The entries come from a sample that favours the highest values as a whole.

Tested on: muMax20 (Max(13-93) K31hArg/K57hArg, M65Nle)
Test: PBM 8-mer E-score (E-score (rank enrichment, -0.5 to 0.5)); higher = stronger preferential binding
Method: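 Protein binding microarray (universal PBM chip covering all 10-mers in fixed probe flanks) with chemically synthesized human Max(13-93) bHLH-LZ analogs (not full-length Max) bearing noncanonical residues (hArg, Tha, Aib, Nle at 65) and aromatic Cys staples. Read-out per 8-mer (and its reverse complement): E-score (rank-based enrichment, -0.5 to 0.5) and Z-score of median probe intensity.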

Sequence	PBM 8-mer E-score
CCAATAAG	-0.0178 ± 0.017
CATGCACG	0.183 ± 0.026
AACTTCTA	-0.0177 ± 0.042
ACATGAAG	0.0775 ± 0.23
GTATAAAC	0.137 ± 0.05
CAACGTGG	0.11 ± 0.046
AGCCGATG	-0.155 ± 0.04
CGTAACTC	-0.0982 ± 0.11
AACCTTAT	0.0715 ± 0.044
CAATACTA	0.16 ± 0.062
CTACATAC	0.178 ± 0.042
CTATAACA	0.157 ± 0.085
CGAATTTC	0.0312 ± 0.1
ACATGTTG	0.271 ± 0.022
ATGTTTGA	0.207 ± 0.051
AAATGTAT	0.241 ± 0.013
CATGTTTC	0.143 ± 0.045
ATAAGGTA	0.244 ± 0.019
ATGCAACC	0.225 ± 0.014
CAAACCCA	0.212 ± 0.0064
CGCACCAG	-0.0279 ± 0.043
AAAAGCTG	0.271 ± 0.081
ATTTCAAA	0.252 ± 0.0095
AATATATA	0.235 ± 0.04
CCCGCCCG	-0.0341 ± 0.0082

Sequence	PBM 8-mer E-score
CGTGCTCC	0.0253 ± 0.0099
CATATACC	0.0712 ± 0.07
GAATGTAA	0.0967 ± 0.041
ATATCACG	0.294 ± 0.068
ACACATTC	-0.0504 ± 0.14
CATGGTCC	-0.136 ± 0.14
ATGCGCAA	0.0942 ± 0.019
CGGTTCCA	-0.282 ± 0.0036
ACGTGTAC	0.233 ± 0.056
CATGCACA	0.317 ± 0.082
CCATGTAC	0.0415 ± 0.16
AATTGTAA	0.196 ± 0.011
CACCGGAG	-0.173 ± 0.083
AAATATAA	0.218 ± 0.046
ACACATAT	0.184 ± 0.053
ATCAACAG	0.116 ± 0.0076
ACAACATC	0.0572 ± 0.022
TCTTGAAA	0.0967 ± 0.01
GCATGTGA	0.236 ± 0.11
CTGTAACA	0.0977 ± 0.058
AAAAACCC	-0.0325 ± 0.027
CAATGTAC	0.115 ± 0.019
ATTGTTTA	0.103 ± 0.011
AAAAATAA	0.0636 ± 0.065
ACTTATAA	0.0449 ± 0.25

Sequence	PBM 8-mer E-score
ATTAAACC	0.164 ± 0.03
ATGTTATA	0.193 ± 0.12
CCTGTACA	0.0242 ± 0.16
GGAATCGA	-0.191 ± 0.065
ACTGCATG	-0.0337 ± 0.13
ATAGCAAT	0.1707 ± 0.0013
ACTGTTCC	-0.187 ± 0.12
CATGGTAG	0.0279 ± 0.022
ATCGCAAT	0.0576 ± 0.054
GAAGAAAA	0.119 ± 0.022
AGTGGCCC	-0.0606 ± 0.016
ATTATATC	0.247 ± 0.031
CTTATTTC	0.24 ± 0.14
ATGTAGAG	0.04 ± 0.13
ATGGACTA	0.128 ± 0.015
ATACTACA	0.222 ± 0.078
TCATCTCA	-0.000685 ± 0.13
ATCAATTG	0.262 ± 0.073
AACGTGAC	0.155 ± 0.0051
CACCCCTC	0.11 ± 0.013
AAGAGACC	0.0547 ± 0.019
ATGATTAC	0.149 ± 0.044
ATAAAGAA	0.264 ± 0.018
ATACATAA	0.255 ± 0.032
GAGGATAA	0.0253 ± 0.093

Sequence	PBM 8-mer E-score
ACGTTTGG	-0.00749 ± 0.048
ATCCTAGG	-0.193 ± 0.037
AAATAACG	0.309 ± 0.086
ATTAATCG	0.0839 ± 0.061
GTACTTCA	0.237 ± 0.13
GAGTGACC	-0.141 ± 0.015
CCAGGTGA	-0.121 ± 0.026
ATGATGTA	0.171 ± 0.12
ATACCAAC	0.271 ± 0.01
CAAGCGCA	0.284 ± 0.019
TACTGTGA	0.0496 ± 0.099
AGGTGGTG	0.0398 ± 0.076
CGTGCTAA	-0.0595 ± 0.097
CTCAGACA	0.044 ± 0.035
GGTTATAA	0.145 ± 0.068
AACGTGTA	0.2 ± 0.026
ATCATGTG	0.247 ± 0.12
AACCTAAC	0.00712 ± 0.17
AAGAAAGA	-0.00904 ± 0.054
GGGCGTAA	-0.0137 ± 0.039
ACTCGCGG	-0.0552 ± 0.016
AAAAATCT	0.0641 ± 0.091
AGTGTGTA	0.121 ± 0.0059
AAGTCTTC	0.0741 ± 0.052
AGTTACCC	-0.029 ± 0.015

Sequence	PBM 8-mer E-score
AGTATAAA	0.213 ± 0.011
CCTGTATA	0.116 ± 0.042
GAACCCAA	-0.136 ± 0.086
AAACGGCC	0.294 ± 0.093
AGACTAAT	-0.0591 ± 0.045
CTTAAATA	0.0909 ± 0.014
GCATTTAA	0.0477 ± 0.11
ACATGAAC	0.0854 ± 0.018
GAAGCCGC	-0.115 ± 0.058
GATTATAA	0.242 ± 0.016
CCACCCCC	-0.12 ± 0.084
AATATTTC	0.209 ± 0.035
CCGTGGCA	-0.149 ± 0.013
AATGATGT	0.0444 ± 0.087
GTACAAAA	0.2859 ± 0.0025
AACTTCTC	-0.0128 ± 0.016
AAATTGAC	-0.0252 ± 0.075
ACCCCCTG	-0.181 ± 0.16
AATGAATA	0.275 ± 0.093
ATCCGCGC	-0.227 ± 0.043
AAACGGGC	0.0187 ± 0.03
CAAGAAAA	0.0576 ± 0.13
AACAATAG	0.0278 ± 0.047
CGGCGCGC	0.00798 ± 0.069
TATGTTGA	0.238 ± 0.044

Sequence	PBM 8-mer E-score
AATGCTAA	0.12 ± 0.033
ATAACACG	0.251 ± 0.014
AATGGTAG	0.0638 ± 0.072
TCGAGGAA	-0.0274 ± 0.069
CGCATTAA	-0.00237 ± 0.005
TCACGTAA	0.0827 ± 0.0065
TAATGGTA	0.193 ± 0.013
ATAAGAGG	0.0841 ± 0.026
ATGCAATC	0.126 ± 0.089
AAGCATGT	0.218 ± 0.064
ATTTCACC	0.0208 ± 0.092
AACCACGA	0.141 ± 0.09
AATAATTA	0.26 ± 0.072
ATGTGAAA	0.317 ± 0.057
TGATTTAA	0.177 ± 0.05
CCGTGAGA	-0.189 ± 0.067
ATAATAAA	0.217 ± 0.023
AGAACTCC	-0.0617 ± 0.081
GCGGCATA	-0.00641 ± 0.021
ACGAAAAA	0.181 ± 0.01
CAGGGCAC	-0.0777 ± 0.0056
TCCCCTCA	0.14 ± 0.1
TATTTCAA	0.257 ± 0.016
AGGTCTGA	-0.112 ± 0.11
ATGTAACG	0.122 ± 0.029

Sequence	PBM 8-mer E-score
AACAAAAT	0.275 ± 0.03
GCCCCTAA	-0.0669 ± 0.16
AATAATAC	0.16 ± 0.018
AACGCGTA	0.0549 ± 0.11
AAAACAGT	0.252 ± 0.029
ACGTGTCA	0.278 ± 0.094
GAACGCCA	-0.206 ± 0.021
AAATGTGC	0.121 ± 0.067
CACGAGCA	-0.159 ± 0.013
GATAATTA	0.127 ± 0.021
CCCGAGGA	-0.233 ± 0.074
CCATAATA	0.213 ± 0.05
GTGCTAGA	0.0749 ± 0.058
AAATACAC	0.273 ± 0.038
GAGCCCTA	-0.14 ± 0.018
GACCACGC	0.121 ± 0.055
ATCCGGTA	-0.00311 ± 0.041
GCCCCAAC	0.167 ± 0.046
AGTAACAG	0.142 ± 0.024
GTTAGTTA	0.251 ± 0.048
AACATAAA	0.168 ± 0.035
TGCATGCA	0.0968 ± 0.12
AATGTTGT	0.28 ± 0.01
ACTAATAA	0.222 ± 0.015
CACGGGAG	0.00455 ± 0.05
